The results in this text go back to PubChem BioAssay.

Experiment [1] can be described thus: rapamycin-like changes in RPL19A-GFP expression – cell-based, S. cerevisiae, multiplex flow cytometry, primary screen (AID 1862; in the data active = percent of DMSO control GFP below about 86%;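 note: lower values mimic rapamycin by blocking the RPL19A rise seen in DMSO cells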). Conditions: S. cerevisiae RPL19A-GFP strain, flow cytometry fluorescence, 3 h; at 10 µM; stronger effect = lower value.
Experiment [2] is described as follows: TOR pathway GLN3 branch reporter MEP2-GFP changes – S. cerevisiae, multiplex flow cytometry, primary screen (AID 1867;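 active = GFP response, as percent of the DMSO control, above the screen-wide mean plus 3 SD, about 139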;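 note: median GFP channel fluorescence of barcode-gated MEP2-GFP cells measured by flow cytometry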). Particulars: S. cerevisiae MEP2-GFP strain, 3 h, at 10 µM, stronger effect = higher value, 100% means same as DMSO wells.
Experiment [3] is described as follows: TOR pathway RTG branch CIT2 reporter changes – S. cerevisiae, GFP fusion, multiplex flow cytometry, primary screen (AID 1870;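 active = percent response above a set limit, the screen-wide mean plus 3 SD, cut at about 130% in these data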;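 note: barcoded CIT2-GFP strain pooled with four other GFP strains with rapamycin as positive control; median GFP fluorescence per well over plate mean of DMSO wells so 100% = DMSO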). Conditions: S. cerevisiae CIT2-GFP expression, 3 h, at 10 µM, stronger effect = higher value.
The nature of experiment [4]: TOR pathway LAP4-GFP level changes – S. cerevisiae, multiplex flow cytometry, primary screen (AID 1873;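 active = GFP signal, as percent of the solvent control, above the screen mean plus 3 SD, about 149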). Conditions: S. cerevisiae LAP4-GFP expression, 3 h, at 10 µM, stronger effect = higher value.
Experiment [5] can be described thus: yeast AGP1-GFP level changes, GLN3 branch – cell-based, multiplex flow cytometry, S. cerevisiae, primary screen (AID 1887;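 active = GFP signal above the screen-wide mean plus 3 SD, that is over about 124.5% of the solvent control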;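 note: AGP1-GFP fusion strain of S. cerevisiae within a five-strain barcoded multiplex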). Conditions: 3 h, at 10 µM, stronger effect = higher value.
Experiment [6] is described as follows: reduced mouse 2C T cell binding to pMHC/ICAM-1 vesicles – MLPCN validation set, flow cytometry, LFA-1/ICAM-1 modulator project, pilot screen (AID 2523;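 active = response below a set limit, under 55% cells CD8-positive and vesicle-bound, and CD8 cells' 90th-percentile brightness under 279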;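 for vesicle binding response: mean PE anti-B7-1 fluorescence of CD8+ cells relative to row control; 100% = QL9-loaded vesicles with DMSO vehicle in the same plate row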). Conditions: 2C mouse CD8+ T cells, at 7 µM, stronger effect = lower value; double positive events: measured here: CD8+/vesicle+ event percentage.
Experiment [7] deals with Integrin beta-1 (Homo sapiens) + Integrin alpha-4 (Homo sapiens) (UniProt P13612+P05556). The experiment can be described thus: alpha4beta1 integrin LIBS antibody binding reduction – U937 cells, HUTS-21 mAb, flow cytometry, validation set, VLA-4 allosteric modulator project, pilot screen (AID 2674).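 Note: antibody binding induced by the VLA-4 ligand LDV present at three times its Kd; 0% = LDV ligand with antibody and no compound and 100% = antibody without LDV.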 Particulars: HUTS-21 LIBS mAb binding, at 6.7 µM, stronger effect = higher value, binding induced by LDV ligand.
Sequence of Integrin beta-1 (Homo sapiens) + Integrin alpha-4 (Homo sapiens) (P05556 whole entry, looked up): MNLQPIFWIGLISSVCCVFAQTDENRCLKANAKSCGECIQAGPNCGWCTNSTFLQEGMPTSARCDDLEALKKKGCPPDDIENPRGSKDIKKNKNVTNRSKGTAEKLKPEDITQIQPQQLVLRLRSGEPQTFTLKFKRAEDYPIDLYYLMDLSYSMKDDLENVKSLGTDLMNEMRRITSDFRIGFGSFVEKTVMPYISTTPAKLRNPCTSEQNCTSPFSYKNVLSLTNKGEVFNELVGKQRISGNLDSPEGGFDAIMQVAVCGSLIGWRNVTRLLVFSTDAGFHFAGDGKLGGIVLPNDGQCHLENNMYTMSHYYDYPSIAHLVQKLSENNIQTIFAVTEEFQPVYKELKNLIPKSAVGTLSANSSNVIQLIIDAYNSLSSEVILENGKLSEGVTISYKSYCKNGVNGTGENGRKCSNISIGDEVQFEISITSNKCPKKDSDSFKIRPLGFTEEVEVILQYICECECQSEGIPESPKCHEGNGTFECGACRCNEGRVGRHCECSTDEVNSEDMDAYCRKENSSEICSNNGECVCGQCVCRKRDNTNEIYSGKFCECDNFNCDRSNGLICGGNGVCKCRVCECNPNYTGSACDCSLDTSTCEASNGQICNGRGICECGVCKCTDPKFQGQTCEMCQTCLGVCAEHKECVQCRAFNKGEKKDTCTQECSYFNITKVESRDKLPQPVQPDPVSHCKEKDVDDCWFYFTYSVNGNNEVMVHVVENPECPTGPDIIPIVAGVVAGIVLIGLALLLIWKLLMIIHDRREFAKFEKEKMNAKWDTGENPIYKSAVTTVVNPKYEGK
Sequence of Integrin beta-1 (Homo sapiens) + Integrin alpha-4 (Homo sapiens) (P13612 whole entry, looked up): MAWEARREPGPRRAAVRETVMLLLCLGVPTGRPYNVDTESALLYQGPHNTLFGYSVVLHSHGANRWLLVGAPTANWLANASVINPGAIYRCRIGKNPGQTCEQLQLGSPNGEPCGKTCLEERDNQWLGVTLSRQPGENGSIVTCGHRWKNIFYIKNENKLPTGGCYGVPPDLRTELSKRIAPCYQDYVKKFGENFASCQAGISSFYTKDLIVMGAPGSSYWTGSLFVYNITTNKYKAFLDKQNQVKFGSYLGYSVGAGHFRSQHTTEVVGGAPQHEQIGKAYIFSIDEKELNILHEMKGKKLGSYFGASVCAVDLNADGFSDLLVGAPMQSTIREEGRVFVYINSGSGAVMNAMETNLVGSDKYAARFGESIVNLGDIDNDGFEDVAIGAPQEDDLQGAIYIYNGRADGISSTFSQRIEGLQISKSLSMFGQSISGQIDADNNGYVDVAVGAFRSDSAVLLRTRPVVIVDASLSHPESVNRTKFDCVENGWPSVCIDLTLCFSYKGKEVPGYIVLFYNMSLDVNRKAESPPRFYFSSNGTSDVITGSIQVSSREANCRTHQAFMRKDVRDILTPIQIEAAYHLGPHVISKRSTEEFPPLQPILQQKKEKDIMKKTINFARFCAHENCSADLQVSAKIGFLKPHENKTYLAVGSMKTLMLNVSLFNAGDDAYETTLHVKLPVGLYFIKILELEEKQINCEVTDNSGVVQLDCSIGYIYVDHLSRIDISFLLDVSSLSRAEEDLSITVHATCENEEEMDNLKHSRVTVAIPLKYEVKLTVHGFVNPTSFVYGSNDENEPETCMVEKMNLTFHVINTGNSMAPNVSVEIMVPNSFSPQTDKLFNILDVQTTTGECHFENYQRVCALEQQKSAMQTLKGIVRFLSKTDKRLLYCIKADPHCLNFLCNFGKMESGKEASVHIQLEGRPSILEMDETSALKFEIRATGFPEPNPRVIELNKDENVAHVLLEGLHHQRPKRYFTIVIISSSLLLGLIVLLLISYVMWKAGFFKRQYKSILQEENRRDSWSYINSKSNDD

Experiment [8] is described as follows: calorie-restriction mimetic ROS inhibitors, yeast – validation compound set, pilot screen (AID 2706;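 active = superoxide response below 65% of plate, a cut near 3 SD across the whole screen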;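 note: yeast exposed to compound for one week at 30 degrees C before staining; 100% = mean of all compound wells on the same plate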). Particulars: S. cerevisiae aging, superoxide DHE fluorescence; at 10 µM; stronger effect = lower value.
In experiment [9] the target is Beta-adrenergic receptor kinase 1 (Homo sapiens) (UniProt P25098). The experiment in a line: GRK2 binders displacing RNA aptamer, biochemical, validation, human GRK2, bead flow cytometry (AID 488806;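 active = aptamer binding inhibition above 30%, about 3 SD of noise from non-fluorescent compounds; inactive = inhibition at or below 30%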). Particulars: bead-bound GRK2, FAM-aptamer displacement, at 10 µM, stronger effect = higher value.
Sequence of Beta-adrenergic receptor kinase 1 (Homo sapiens) (P25098 whole entry, looked up): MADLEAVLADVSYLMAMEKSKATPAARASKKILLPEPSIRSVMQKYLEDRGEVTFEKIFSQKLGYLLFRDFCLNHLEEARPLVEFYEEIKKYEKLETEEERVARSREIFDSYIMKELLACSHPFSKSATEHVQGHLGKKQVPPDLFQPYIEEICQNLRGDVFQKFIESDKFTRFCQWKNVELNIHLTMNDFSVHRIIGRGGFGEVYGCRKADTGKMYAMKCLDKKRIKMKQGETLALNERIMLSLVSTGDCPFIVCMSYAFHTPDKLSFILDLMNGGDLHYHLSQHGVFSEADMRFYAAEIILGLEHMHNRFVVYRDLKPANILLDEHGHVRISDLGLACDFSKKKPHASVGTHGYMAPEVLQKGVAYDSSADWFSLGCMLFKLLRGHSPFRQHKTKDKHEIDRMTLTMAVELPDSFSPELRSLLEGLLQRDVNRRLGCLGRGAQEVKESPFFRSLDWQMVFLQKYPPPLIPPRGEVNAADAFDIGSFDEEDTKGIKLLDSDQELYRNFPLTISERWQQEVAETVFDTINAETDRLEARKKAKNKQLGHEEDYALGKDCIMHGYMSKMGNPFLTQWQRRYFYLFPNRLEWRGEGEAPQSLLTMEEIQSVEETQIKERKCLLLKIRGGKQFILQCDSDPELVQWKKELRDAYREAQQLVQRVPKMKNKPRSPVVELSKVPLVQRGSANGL
The target of experiment [10] is Beta-2 adrenergic receptor (Homo sapiens) (UniProt P07550). The experiment can be described thus: agonist-induced loss of surface beta2AR – cell-based, FAP fluorogen, flow cytometry, validation set, pilot screen (AID 504459;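 active = percent response above 42, roughly 3 SD of non-fluorescent test compounds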;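 note: agonist-driven loss of surface beta2AR via internalization measured by FAP dye flow cytometry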). Particulars: Am2.2-beta2AR cells, at 10 µM, stronger effect = higher value.
Sequence of Beta-2 adrenergic receptor (Homo sapiens) (P07550 whole entry, looked up): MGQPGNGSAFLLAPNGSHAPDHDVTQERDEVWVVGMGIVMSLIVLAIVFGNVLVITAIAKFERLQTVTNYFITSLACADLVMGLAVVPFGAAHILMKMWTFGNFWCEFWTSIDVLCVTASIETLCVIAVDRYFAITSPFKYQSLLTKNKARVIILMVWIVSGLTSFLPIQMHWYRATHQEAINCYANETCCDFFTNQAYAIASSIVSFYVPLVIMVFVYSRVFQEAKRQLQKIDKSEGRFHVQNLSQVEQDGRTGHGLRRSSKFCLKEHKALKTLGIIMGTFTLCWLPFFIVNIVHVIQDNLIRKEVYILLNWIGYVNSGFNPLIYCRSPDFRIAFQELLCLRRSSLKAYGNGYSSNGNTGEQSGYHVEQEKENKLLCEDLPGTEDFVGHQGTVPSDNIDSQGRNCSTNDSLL
Experiment [11] concerns the target AP-2 complex subunit beta (Homo sapiens) (UniProt P63010). The experiment can be described thus: beta-arrestin/AP2 interaction blockers – biochemical, validation set, GST-AP2 beads, flow cytometry, pilot screen (AID 504541;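 active = inhibition above 54%, about 3 SD of non-fluorescent compounds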;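 note: AP2 carries R879A mutation and is captured from E. coli lysate; bead-bound FITC arrestin peptide fluorescence measuring arrestin peptide binding to AP2; 0% = DMSO wells and 100% = excess unlabeled arrestin peptide control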). Conditions: FITC arrestin peptide, at 10 µM, stronger effect = higher value, AP2 beta2 appendage fragment, R879A mutant.
Experiment [12] is described as follows: cytosolic pH regulators acting via V-ATPase – S. cerevisiae, pHLuorin, HTS validation (AID 504600; in the data active = response above about 15%;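 note: plate controls were DMSO for no effect and reference compound for full effect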). Particulars: V-ATPase proton transport, at 10 µM, stronger effect = higher value.
Experiment [13] deals with anti-desmoglein-3 scFv antibody binding to human DSG3. The experiment can be described thus: blockers of pathogenic pemphigus antibody–desmoglein-3 binding – biochemical, validation compound set, bead-based, flow cytometry, pilot screen (AID 588368;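 active = binding below the plate cutoff, the plate median minus 3 SD, with a reading above zero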;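 note: signal is the median channel fluorescence of bead-bound GFP antibody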). Conditions: Protein G beads, DSG3-Fc, scFv-GFP binding, at 10 µM, stronger effect = lower value.
Experiment [14] is described as follows: Nile Red efflux blockade in pump-expressing yeast – validation compound set, multiplex, phenotypic, pilot screen (AID 588506;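 active = efflux inhibition above 0.42, the validation set average plus 4 SD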;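 note: Nile Red retained in cells so higher fluorescence means more efflux inhibition; 0 = negative control wells and 1 = enniatin B 25 µM full block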). Particulars: S. cerevisiae pump-expressing triplex, Nile Red efflux flow cytometry; at 10 µM; stronger effect = higher value; the pumps come from Candida albicans.
The target of experiment [15] is ATP-binding cassette sub-family B member 6 (Homo sapiens) (UniProt Q9NP58). The experiment can be described thus: blockers of ABCB6-driven porphyrin uptake – K562-ABCB6 cells, flow cytometry, validation set, pilot screen (AID 588550;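 active = inhibition above the screen-wide mean plus 3 SD, about 51%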;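 note: 0% = DMSO wells and 100% = benzethonium chloride 70 µM positive control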). Particulars: K562-ABCB6 porphyrin accumulation, 1 h, at 10 µM, stronger effect = higher value.
Sequence of ATP-binding cassette sub-family B member 6 (Homo sapiens) (Q9NP58 whole entry, looked up): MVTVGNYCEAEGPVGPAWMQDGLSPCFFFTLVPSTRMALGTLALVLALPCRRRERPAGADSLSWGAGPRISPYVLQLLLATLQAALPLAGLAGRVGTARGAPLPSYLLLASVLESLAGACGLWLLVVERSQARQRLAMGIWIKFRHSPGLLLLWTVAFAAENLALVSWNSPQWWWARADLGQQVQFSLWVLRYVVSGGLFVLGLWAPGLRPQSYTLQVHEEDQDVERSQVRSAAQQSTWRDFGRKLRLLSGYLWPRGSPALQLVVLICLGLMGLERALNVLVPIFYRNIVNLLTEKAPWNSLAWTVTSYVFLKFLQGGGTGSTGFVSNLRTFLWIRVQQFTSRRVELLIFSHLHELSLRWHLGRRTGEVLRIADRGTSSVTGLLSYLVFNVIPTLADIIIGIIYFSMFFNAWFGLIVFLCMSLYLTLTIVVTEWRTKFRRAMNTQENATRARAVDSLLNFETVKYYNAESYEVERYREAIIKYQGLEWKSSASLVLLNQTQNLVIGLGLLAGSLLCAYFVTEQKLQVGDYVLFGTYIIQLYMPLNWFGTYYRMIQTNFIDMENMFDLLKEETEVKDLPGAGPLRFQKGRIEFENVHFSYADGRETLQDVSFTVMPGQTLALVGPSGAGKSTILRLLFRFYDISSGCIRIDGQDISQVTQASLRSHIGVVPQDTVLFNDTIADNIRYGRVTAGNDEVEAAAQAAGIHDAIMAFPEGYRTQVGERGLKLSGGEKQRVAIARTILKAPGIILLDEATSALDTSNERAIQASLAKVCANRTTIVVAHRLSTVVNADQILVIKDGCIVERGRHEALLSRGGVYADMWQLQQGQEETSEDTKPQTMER
Experiment [16] can be described thus: AML differentiation inducers, ER-HoxA9 marrow cells – cell-based, GFP/MAC1 double positive, flow cytometry, validation set, primary screen (AID 588685;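 active = differentiation response of at least 50%, scaled between solvent and reference control, from cells with both markers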;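 note: compound exposure lasts four days before antibody staining and flow analysis; 0% = DMSO wells and 100% = 5 µM fulvestrant positive control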). Particulars: stronger effect = higher value, normalized: vehicle 0, fulvestrant 100.

Inconclusive results are not listed. The source made the active and inactive calls.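 Rule for the calls, unless noted: active = inhibition above 50%, about 3 SD of the validation set; inactive = the rest.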

Sequence of AP-2 complex subunit beta (Homo sapiens) (P63010 whole entry, looked up, the tested form may be a part, one chain of several): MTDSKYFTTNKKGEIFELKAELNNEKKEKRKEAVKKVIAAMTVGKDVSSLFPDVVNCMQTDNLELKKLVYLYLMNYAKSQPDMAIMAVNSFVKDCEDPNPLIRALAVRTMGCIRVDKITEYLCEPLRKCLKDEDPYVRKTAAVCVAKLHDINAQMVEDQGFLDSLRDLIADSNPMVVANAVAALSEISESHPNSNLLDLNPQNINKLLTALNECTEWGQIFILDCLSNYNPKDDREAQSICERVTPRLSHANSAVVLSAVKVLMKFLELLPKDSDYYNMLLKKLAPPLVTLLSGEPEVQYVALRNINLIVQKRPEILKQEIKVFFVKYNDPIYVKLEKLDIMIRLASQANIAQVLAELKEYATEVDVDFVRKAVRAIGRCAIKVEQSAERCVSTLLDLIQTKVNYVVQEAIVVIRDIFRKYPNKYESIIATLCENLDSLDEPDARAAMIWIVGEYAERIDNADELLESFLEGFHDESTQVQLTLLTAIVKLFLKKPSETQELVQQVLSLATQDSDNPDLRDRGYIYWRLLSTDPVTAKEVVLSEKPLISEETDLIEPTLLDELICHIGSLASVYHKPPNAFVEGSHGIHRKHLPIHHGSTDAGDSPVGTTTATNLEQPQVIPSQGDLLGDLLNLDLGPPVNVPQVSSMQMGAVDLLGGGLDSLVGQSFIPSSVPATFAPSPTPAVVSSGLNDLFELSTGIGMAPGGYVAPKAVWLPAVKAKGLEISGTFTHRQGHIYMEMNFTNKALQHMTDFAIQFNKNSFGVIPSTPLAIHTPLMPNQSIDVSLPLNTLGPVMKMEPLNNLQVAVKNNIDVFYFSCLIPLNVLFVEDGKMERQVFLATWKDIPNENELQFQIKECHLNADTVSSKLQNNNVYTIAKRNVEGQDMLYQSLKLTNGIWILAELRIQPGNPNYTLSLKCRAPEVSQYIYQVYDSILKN

As for `Cc1ccc2c(CC(=O)O)coc2c1`, the percent of DMSO control GFP in experiment [1] is 104% (inactive). The results for the GFP response vs DMSO in [2] and in experiment [4] were 94.1% (inactive) and 73% (inactive), respectively. In [3], the percent response of DMSO control is 109% (inactive). The GFP response, % of DMSO in experiment [5] was 95.4% (inactive). The compound also displayed a double positive events in experiment [6] of 61.6%. Besides, in [6], the vesicle binding response is 132% (inactive). Further, the inhibition in experiment [7] is -0.45% (inactive); in experiment [11] it was 0.71% (inactive); in experiment [15], 13% (inactive). Further, the superoxide response (% of plate) in experiment [8] is 107% (inactive). For the same compound, the aptamer binding inhibition in experiment [9] was 13% (inactive). The response in [10] is -1.64% (inactive); in experiment [12] it was -0.96% (inactive). The binding (% of control) in experiment [13] was 95.5% (inactive). Further, the efflux inhibition (fraction of control) in experiment [14] is 0.02 (inactive). Besides, the differentiation response in experiment [16] was 0.24% (inactive).

On to `O=Cc1ccccc1Oc1ccccc1`, for which, in experiment [1], the percent of DMSO control GFP is 93.3% (inactive). The GFP response vs DMSO was 125% (inactive) in [2] and 86.4% (inactive) in experiment [4]. Besides, the percent response of DMSO control in [3] was 115% (inactive). The GFP response, % of DMSO in experiment [5] is 90.3% (inactive). Moreover, the double positive events in experiment [6] came out at 57.3%. Moreover, in experiment [6], the vesicle binding response was 200% (inactive). Besides, the inhibition in [7] is -14.9% (inactive); in [11] it was 32.8% (inactive); in experiment [15] it was -2% (inactive). Moreover, the superoxide response (% of plate) in experiment [8] is 107% (inactive). Besides, the aptamer binding inhibition in experiment [9] is -5% (inactive). Moreover, the response in experiment [10] is -1.17% (inactive); in experiment [12], -3.79% (inactive). Further, the binding (% of control) in [13] is 107% (inactive). Also, the efflux inhibition (fraction of control) in experiment [14] was 0.12 (inactive). Also, in experiment [16], the differentiation response is 33.6% (inactive).

`CCOc1cc2c(cc1OCC)C(c1ccccc1)N(c1ccc(C(=O)O)cc1)C(=O)C2` (stereo not given): in experiment [1], the percent of DMSO control GFP was 106% (inactive). For the same compound, the figures for the GFP response vs DMSO in experiment [2] and in [4] were 109% (inactive) and 113% (inactive), respectively. Further, in experiment [3], the percent response of DMSO control was 95.5% (inactive). The GFP response, % of DMSO in experiment [5] was 107% (inactive). The same compound gave a double positive events in experiment [6] of 61.4%. Further, in [6], the vesicle binding response is 151% (inactive). Moreover, the inhibition is 11% (inactive) in experiment [7], -11.9% (inactive) in experiment [11] and 7% (inactive) in [15]. In experiment [8], the superoxide response (% of plate) was 92% (inactive). The aptamer binding inhibition in experiment [9] is -1% (inactive). Further, the values for the response in experiment [10] and in experiment [12] were 3.08% (inactive) and 1.91% (inactive), respectively. Further, in experiment [13], the binding (% of control) is 96.8% (inactive). The efflux inhibition (fraction of control) in experiment [14] is -0.1 (inactive). Further, the differentiation response in experiment [16] was 8.59% (inactive).

With `Cc1c(O)c(=O)ccn1C`, the percent of DMSO control GFP in experiment [1] was 90.4% (inactive). The GFP response vs DMSO in experiment [2] was 121% (inactive); in [4], 76.5% (inactive). Besides, the percent response of DMSO control in [3] was 103% (inactive). The GFP response, % of DMSO in [5] was 95.4% (inactive). Also, the double positive events in [6] came to 64.3%. Further, in experiment [6], the vesicle binding response was 412% (inactive). The inhibition in [7] is 6.46% (inactive); in [11], -9.42% (inactive); in experiment [15], 9% (inactive). The superoxide response (% of plate) in experiment [8] is 99.1% (inactive). In experiment [9], the aptamer binding inhibition is 1% (inactive). Moreover, the response in [10] was -11.3% (inactive); in experiment [12], 3.11% (inactive). For the same compound, in experiment [13], the binding (% of control) is 102% (inactive). Moreover, the efflux inhibition (fraction of control) in experiment [14] is 0.27 (inactive). The differentiation response in experiment [16] is -3.28% (inactive).

On to `CC1(C)Cc2ccccc2-c2n[nH]c(=S)n21`, for which the percent of DMSO control GFP in experiment [1] was 99.1% (inactive). The GFP response vs DMSO in [2] and in experiment [4] was 102% (inactive) in each case. Moreover, the percent response of DMSO control in experiment [3] was 101% (inactive). The GFP response, % of DMSO in experiment [5] is 104% (inactive). This compound also had a double positive events in [6] of 61.1%. Besides, in experiment [6], the vesicle binding response is 203% (inactive). Also, the inhibition in experiment [7] is 9.63% (inactive); in experiment [11], 56.7% (active); in experiment [15], 11% (inactive). Further, in experiment [8], the superoxide response (% of plate) is 92.5% (inactive). Also, in experiment [9], the aptamer binding inhibition is 2% (inactive). In addition, the response in experiment [10] and in [12] was -1.77% (inactive) in each case. In experiment [13], the binding (% of control) is 97.2% (inactive). In addition, the efflux inhibition (fraction of control) in experiment [14] was 0.19 (inactive). The differentiation response in experiment [16] was -14.8% (inactive).
